NPC1 prom act: activators of NPC1 promoter. Huh7 NPC1 promoter luciferase reporter, 24 h. Potency, µM (titrated, usually from 9.22 µM), for the others: top-dose activation, hits mostly activators. 2.4% of 320,000 active; also: % of control where 0% means no effect; nearly all actives have a fitted effect of over 60% in size
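Stable NPC1-promoter luciferase Huh7 line; cpd (DMSO) 24 h, 37 °C, 5% CO2; Amplite luciferase reagent 10 min RT; luminescence readout. qHTS format.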
Rab9 promoter act: Rab9 promoter activation | Huh7 Rab9 promoter-luciferase reporter, luminescence, 24 h | Potency, µM (doses to about 9.22 µM), for inactives: at the highest dose activation, negative = inhibition, most hits filed as activators | 2.8% of 320,000 active; also: % of control where 0% means no effect; nearly all actives have a fitted effect of over 60% in size
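Measured in stably transfected Huh7 cells bearing a Rab9 promoter–luciferase construct: 24 h compound treatment at 37 °C, followed by luminescence detection.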
SMN2 splice up: SMN2 splice variant enhancement; HEK293 SMN2-luciferase splicing reporter, luminescence, 30-36 h; Potency, µM (highest dose often 46.1 µM), inactives show top-dose activity change, positive = activation, most hits filed as activators; 2.8% of 210,000 active; AID 1458; also: % of control where 0% means no effect; nearly all actives have a fitted effect of over 55% in size
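qHTS luciferase splicing reporter: luminescence rises when SMN2 exon 7 is included in transfected HEK293 cells. Compound exposure lasted 30-36 h at 37C, with 4.5 mM final sodium butyrate as control, followed by a ONE-Glo read.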
FLuc modulator: counter-screen for miR-21 project: firefly luciferase inhibitors or activators; Potency, µM (top dose mostly 57.5 µM), inactives show top-dose activity change, negative = inhibition, usual class: inhibitors; P08659; 6.9% of 360,000 active; purified FLuc, Km substrates, luminescence inhibition;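 also: plate controls were vehicle for no effect and reference inhibitor for full effect; nearly all actives have a fitted effect of over 55% in size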
Target sequence (P08659 whole entry, looked up): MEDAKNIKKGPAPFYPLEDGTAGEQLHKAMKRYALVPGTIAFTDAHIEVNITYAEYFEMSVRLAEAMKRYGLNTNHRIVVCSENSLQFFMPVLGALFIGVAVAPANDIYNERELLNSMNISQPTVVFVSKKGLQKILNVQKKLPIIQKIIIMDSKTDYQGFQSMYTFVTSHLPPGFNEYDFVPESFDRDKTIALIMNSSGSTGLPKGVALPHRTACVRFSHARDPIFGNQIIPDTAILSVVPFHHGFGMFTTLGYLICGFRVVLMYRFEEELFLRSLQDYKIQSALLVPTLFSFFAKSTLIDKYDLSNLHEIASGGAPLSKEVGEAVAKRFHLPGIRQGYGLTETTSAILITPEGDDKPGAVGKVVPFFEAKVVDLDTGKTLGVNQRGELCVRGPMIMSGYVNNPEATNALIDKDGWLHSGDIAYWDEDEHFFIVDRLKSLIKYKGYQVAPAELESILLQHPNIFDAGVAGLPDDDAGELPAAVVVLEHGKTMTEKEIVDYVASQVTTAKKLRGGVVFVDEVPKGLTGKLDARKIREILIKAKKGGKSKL
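Purified P. pyralis luciferase (10nM final) with 10uM D-luciferin and 10uM ATP (Km levels) in 50mM Tris acetate pH 7.5, 10mM Mg acetate, 0.01% Tween-20, 0.05% BSA; qHTS 6-point titration, ~60 µM downward; luminescence read.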
ELG1 genotox: genotoxicity induction in ELG1-luciferase HEK293T cells | HEK293T ELG1-luciferase reporter, luminescence, 16 h | Potency, µM (titrated, usually from 46 µM), for the others: at the highest dose activity change, positive = activation, usual class: activators | 1.3% of 330,000 active; also: % of control where 0% means no effect; nearly all actives have a fitted effect of over 60% in size
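Cells (2,000/well) expressing the ELG1-luciferase fusion are dosed by pin tool and kept 16 hr at 37 °C, 5% CO2. Signal comes from ONE-Glo luciferase reagent after 30 min at room temperature.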
The depositor's hits bear a star; u = inconclusive; x = not tested or not shown; [ ] = remark or other dose. Compounds with a hit are over-represented: about 7.4% of the library has one in this group of screens. Calls follow the shape of the dose curve; as a rule, active = well fitted curve in the direction sought with a large enough effect; inconclusive = small, poorly fitted or top-dose-only effect, or another doubt; inactive = no such curve, though single readings can be large; an effect the other way counts as inactive or inconclusive. Potency is read from the fitted curve at half-maximal effect.

SMILES	NPC1 prom act	Rab9 promoter act	SMN2 splice up	FLuc modulator	ELG1 genotox
Cc1c(-c2nc(N)nc(Nc3ccc(F)cc3)n2)oc2ccccc12	2.24µM*	1.78µM*	15.8µM*	u	2.31µM*
C[C@@]1(CCOCc2ccccc2)NC(=O)NC1=O	x	x	-5.2%[9.22 µM]	x	x
CCOc1ccc2nc(NC(=O)c3cccc(-c4cc5ccccc5oc4=O)c3)sc2c1	22.5%	-1.4%	-14.4%[1.84 µM]	-16.0%	12.8%
O=C(O)COc1ccccc1/C=N/NC(=O)CSc1nnc(SCc2ccc(Cl)cc2)s1	13.5%	5.4%	x	9.53µM*	-3.1%
Cc1ccc(-c2nnc(-c3cc(C)on3)o2)cc1	0.794µM*	0.562µM*	x	1.51µM*	3.26µM*
CN(C)c1ccc(-c2nnn(CC(=O)Nc3ccccc3N3CCOCC3)n2)cc1	29.7%	8.6%	-12.5%	26.9µM*	-1.8%
O=C(Nc1nc(-c2ccccc2)cs1)C1c2ccccc2Oc2ccccc21	-0.2%	1.2%	29.6%	2.6%	-5.7%
CC(CCn1cccn1)NC(=O)c1cc(COc2ccc(F)cc2Cl)on1 (stereo not given)	-1.5%	2.4%	x	16.9µM*	1.3%
Cc1cc(C)cc(NC(=O)Cc2csc(COc3cccc(C)c3)n2)c1	x	x	x	-19.2%	x
CCCCOC(=O)c1ccc(NC(=O)c2csnn2)cc1	x	x	x	-4.3%	x
CC(=O)Oc1ccc(C(=O)Nc2cc(C)on2)cc1	u	u	x	15.1µM*	u
CCS(=O)(=O)c1c(S(=O)(=O)CC)c2cc(C(C)(C)C)ccn2c1C(=O)c1ccc(F)cc1	x	x	x	0.6%	x
O=c1c(/C=N/OCc2ccc(Cl)cc2Cl)c[nH]n1-c1cccc(Cl)n1	2.4%	7.0%	-14.7%	10.7µM*	-4.7%
CCOc1ccc(NC(=O)C2(c3cccs3)CCOCC2)cc1	x	x	x	-6.7%	x
COC(=O)c1cc(-c2ccc(C)cc2)n[nH]1	15.5%	u	x	23.9µM*	u
O=C(c1ccccc1)c1ccc2nc(-c3ccco3)c(-c3ccco3)nc2c1	24.4%	u	7.2%	5.36µM*	11.5%
O=C(Nc1ccc(F)cc1)c1ccc(Cn2nc(N3CCN(c4ccccc4)CC3)ccc2=O)o1	x	x	x	7.9%	x
CC(=O)Nc1cccc(C(=O)/C=C/c2ccc(F)cc2)c1	2.3%	-0.4%	-11.5%	19µM*	u
CCOC(=O)N1CCN(Cc2nc3cc(NC(=O)c4ccc([N+](=O)[O-])cc4)ccc3n2C(C)C)CC1	x	x	x	-0.7%	x
COc1ccc(-n2ncc3c(NCc4ccco4)ncnc32)cc1	2.24µM*	1.41µM*	u	9.53µM*	u
COc1ccc(S(=O)(=O)c2c(Nc3ccc(C)cc3)sc(C(=O)c3ccc4c(c3)OCO4)c2N)cc1	x	x	x	-1.1%	x
C[C@@H]1CC[C@@]2(OC1)OC1CC3C4CC=C5CC(O)CCC5(C)C4CCC3(C)C1[C@@H]2C (stereo not given in full)	x	x	8.8%	x	x
Cc1cc(C(=O)COC(=O)C2=COCCO2)c(C)n1-c1ccccc1	x	x	x	x	0.259µM*
COC(=O)CSc1nnc(-c2sc3ccccc3c2Cl)o1	-5.8%	3.9%	-10.4%	5.36µM*	-2.1%
CC(C)(C)[C@]1(O)CCN2CC3c4ccccc4CCc4cccc(c43)[C@@H]2C1 (stereo not given in full)	x	x	-37.7%	x	x
SMILES	NPC1 prom act	Rab9 promoter act	SMN2 splice up	FLuc modulator	ELG1 genotox
O=C(Nc1ccc(-c2noc(-c3ccccc3F)n2)cc1)c1cccs1	u	1.58µM*	14.1µM*	u	u
CCOC(=O)/C(=N\Nc1ncnc2ccccc12)c1ccc(C)cc1	u	u	x	12µM*	u
COc1ccccc1C(=O)NNC(=S)NC(=O)c1sc2ccccc2c1Cl	-7.6%	-6.6%	-1.3%[1.84 µM]	-12.8%	2.2%
O=C(N/N=C/c1cn(Cc2ccccc2)c2ccccc12)c1cc(O)cc(O)c1	-3.6%	-7.0%	x	23.9µM*	2.8%
CC(C)CCNC(=O)C1CCN(C(=O)c2cc3sccc3n2Cc2ccc(Cl)cc2)CC1	x	x	-27.8%	4.5%	x
CCS(=O)(=O)N1CCc2cc(C(=O)N3CCN(c4cccc(C(F)(F)F)c4)CC3)ccc21	x	x	x	-0.6%	x
CCN1CCN(Cc2ccc(NC(=O)c3cc(NC(=O)N4CCNC4=O)cc(OC)c3)cc2C(F)(F)F)CC1	0.3%	-4.1%	x	-11.8%	-18.7%
